Screens: PubChem BioAssay, National Center for Advancing Translational Sciences (NCATS)
Rows were chosen to be rich in hits. Some 14% of all compounds tested hit in one or more screens of this group.
FBPA Giardia inh – inhibitors of Giardia lamblia fructose-1,6-bisphosphate aldolase | AID 2451 | purified Giardia FBPA | Potency, µM (top dose mostly 59.6 µM), for the others: at the top dose activity, negative = inhibition, most hits filed as inhibitors | A8B2U2 | 290,000 tested, 0.71% active; note: potency is the fitted concentration of half-maximal effect; % is set by controls: 0 for no effect and ±100 for the full control effect; nearly all actives have a fitted effect of over 55% in size
Target sequence (A8B2U2 whole entry, looked up): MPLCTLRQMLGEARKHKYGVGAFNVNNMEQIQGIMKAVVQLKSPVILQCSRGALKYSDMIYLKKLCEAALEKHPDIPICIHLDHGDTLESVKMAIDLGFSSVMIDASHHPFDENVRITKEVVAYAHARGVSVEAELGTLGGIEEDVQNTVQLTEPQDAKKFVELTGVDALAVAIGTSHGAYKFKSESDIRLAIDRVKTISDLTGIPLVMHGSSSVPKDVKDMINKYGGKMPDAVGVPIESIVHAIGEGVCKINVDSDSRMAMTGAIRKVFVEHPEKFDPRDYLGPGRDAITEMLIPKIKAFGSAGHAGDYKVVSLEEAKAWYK
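40 nM FBPA preincubated 10 min at RT with compound (up to 57.5 uM final), then substrate plus GAPDH/TPI/NAD/arsenate coupling and diaphorase/resazurin added. Fluorescence read after 20 min at RT, 525/598 nm.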
NS1 function inh – inhibitors of influenza NS1 protein function; Potency, µM (doses to about 46.1 µM), for the others: at the highest dose activity, positive = more growth; 270,000 tested, 0.4% active; AID 2326; calls by dose curve; note: potency is the fitted concentration of half-maximal effect; actives are rising curves; nearly all actives have a fitted effect of over 50% in size
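OD600 was taken as the measure of yeast growth restored by compound in an NS1-expressing S. cerevisiae strain. Cells had been washed out of glucose medium and diluted 1:100 into galactose -URA medium, pH 6.0.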
LmPK inhibitor – inhibitors of Leishmania mexicana pyruvate kinase | Q27686 | AID 1721 | Potency, µM (titrated, usually from 57.5 µM), inactives show top-dose activity change, negative = inhibition, actives largely listed as inhibitors | purified LmPK, Kinase-Glo ATP luminescence, 1 h | 290,000 tested, 0.37% active; note: potency is the fitted concentration of half-maximal effect; % is set by controls: 0 for no effect and ±100 for the full control effect
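0.1 nM LmPK, 0.5 mM PEP, 0.1 mM ADP; 50 mM imidazole pH 7.2, 7 mM MgCl2, 50 mM KCl; 1 h RT. Kinase-Glo luminescence readout, normalized to no-enzyme (full inhibition) and uninhibited wells.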
Shiga toxin inh – inhibitors of Shiga toxin in Vero cells | Vero cells, Shiga toxin protein synthesis inhibition reporter | inhibition, % at 38.7 µM | 290,000 tested, 9.2% active | AID 2315; in the data active = inhibition mostly above about 28%, no sharp cut-off; inactive = mostly below about 43%; note: 0% is about no effect
Cycloheximide cs – counter-screen hit for Shiga toxin inhibitors, cycloheximide. max response, %. AID 2314. 300,000 tested, 12% active. cell reporter, cycloheximide protein synthesis inhibition counterscreen; in the data active = max response mostly above about 13%, no sharp cut-off; inactive = mostly below about 14%; note: read at 38.3 µM for the half of the compounds with a filed dose; 0% is about no effect
The depositor's hits bear a star; i = inactive; ? = inconclusive; . = no result shown; + = active, no number; [ ] = remark or other dose. Unless noted, calls come from the whole dose curve; as a rule, active = well fitted curve in the direction sought with a large enough effect; inconclusive = small, poorly fitted or top-dose-only effect, or another doubt; inactive = no such curve, though single readings can be large; an effect the other way counts as inactive or inconclusive.

SMILES	FBPA Giardia inh	NS1 function inh	LmPK inhibitor	Shiga toxin inh	Cycloheximide cs
Oc1ccccc1N1CCN(c2ncccn2)CC1	-8%	-3%	-4%	-4	9
Cc1cc(O)cc2c(=O)c3ccccc3sc12	-10%	.	-23%	131*	42*
CCOc1ccccc1CNc1ccc(O)cc1	11µM*	13%	-3%	23	7
Cc1ccccc1SCCNC(=O)c1ccccc1Br	-1%	-11%	-3%	99*	43*
Cc1ccc(/C=N/NC(=O)c2nnn(-c3nonc3N)c2CNc2ccccc2)cc1	.	10%	-6%	-12	-4
C/C(N)=C(/C#N)C(=O)COC(=O)c1cc(-c2cccc3ccccc23)nc2ccccc12	-7%	12%	0%	-11	8
CCOC(=O)c1sc(N=Nc2c(O)[nH]c(=O)[nH]c2=O)c(C(=O)OCC)c1C	-6%	29%	5%	-3	1
COC(=O)NN=C1CCC(c2ccccc2)CC1 (stereo unspecified)	.	1%	-8%	30*	25
Cc1nc2c(ccc3nc(NC(=O)C4CC4)sc32)s1	6%	.	-1%	85*	52*
COc1ccc(C2CC(c3ccccc3)=NN2S(=O)(=O)c2ccccc2)cc1 (stereo unspecified)	1%	-39%	10%	55*	34*
N#Cc1c(N)nc2c(c1N)CC(COc1ccccc1)O2 (stereo unspecified)	4%	1%	5%	52*	37*
Cc1ccc(S(=O)(=O)CC(=O)c2ccc3c(c2)OCCO3)cc1	-2%	-1%	-2%	82*	45*
OCCN1CCN(C(=S)NCCc2ccccc2)CC1	11%	-1%	-2%	71*	18*
Cc1ccc(-c2cc(C(=O)N/N=C/c3c(C)nn(C)c3C)c3ccccc3n2)cc1C	0%	-47%	-1%	49	19*
Cc1ccc(SCCN2CCN(CCc3ccccc3)CCC2=O)cc1	2%	?	0%	7	13
CC1CN(S(=O)(=O)c2cccc(-c3cn4ccccc4n3)c2)CC(C)O1 (stereo unspecified)	26%	-81%	-7%	-21	19
OCCN(CO)CO	.	-4%	.	.	.
N#Cc1c(NC(=O)c2ccco2)sc2c1CCC2	.	-4%	-5%	-25	-4
Cc1ccc(-c2nnc(SCC(=O)Nc3ccccc3F)o2)cc1	3%	-11%	7%	-3	16*
Cc1nn(Cc2ccccc2)c(Cl)c1/C=C/C(=O)OC(C)C(=O)N1CCCC1 (stereo unspecified)	24%	.	3%	2	5
O=C(Cc1ccc(F)cc1)Nc1ccc(Cl)cn1	12%	-11%	5%	81	26*
CN(C(=O)C(=O)c1cn(CC(=O)N2CCCC2)c2ccccc12)C1CCCCC1	10%	-6%	-3%	-13	-3
Cc1c(NC(=O)c2cc(-c3ccccc3)on2)c(=O)n(-c2ccccc2)n1C	5%	-5%	-6%	-25	-1
O=C(Nc1ccc2c(c1)OCO2)Nc1ccc(Br)cn1	-1%	0%	-9%	83*	37*
CC(=O)NNc1ncnc2c1cnn2-c1ccc(C)c(C)c1	-1%	.	-1%	65*	56*
SMILES	FBPA Giardia inh	NS1 function inh	LmPK inhibitor	Shiga toxin inh	Cycloheximide cs
CSc1ccc(CCNS(=O)(=O)c2csc(C(N)=O)c2)cc1	.	-5%	-9%	11	-2
Cc1ccc(CN(c2ccc(C(=O)Nc3ccc4c(c3)OCO4)cc2)S(C)(=O)=O)cc1	-14%	6%	4%	17	12
CCCCCCSc1nsc(NC(C)=O)n1	7%	-15%	-6%	59*	30*
Cc1cccc(-n2ncc3c(NCc4cccnc4)ncnc32)c1	0%	-4%	3%	77*	47*
COC(=O)CNC(=O)C1CC(=O)N(CCc2ccc(F)cc2)C1 (stereo unspecified)	16%	0%	2%	-4	-3
CCCOC(=O)Nc1nc2ccccc2o1	0%	-9%	-13%	144*	26*
Cc1ccc(-n2ncc3c2ncn2c(C)nnc32)cc1C	-2%	-10%	-14%	63*	30*
Cc1ccc(-c2ccccc2NC(=O)CS(=O)CC(=O)Nc2ccc(C)c(Cl)c2)o1 (stereo unspecified)	6%	-25%	2%	-9	-7
CC(=O)Oc1ccc(-c2ccc(C(=O)NCCc3ccc(S(N)(=O)=O)cc3)cc2)cc1	4%	0%	0%	-3	-1
Oc1ccc([C@H](O)C2CCCCN2)cc1O (stereo partly specified)	.	0%	.	.	.
CC(=O)Nc1ccc(Nc2nc(-c3sc(C)nc3C)cs2)cc1	11%	10%	-11%	53	11*
Cc1ccccc1OC1CCN(C(=O)C2CCC(=O)N(C3CCCC3)C2)CC1 (stereo unspecified)	.	-13%	0%	4	-1
CC1CCN(c2ccc3nnc(CCC(=O)Nc4ccc(F)cc4)n3n2)CC1	15%	-13%	7%	-8	-3
COc1cccc(C(=O)Nc2ccc(NC(=O)c3ccco3)nc2)c1	1%	-56%	-3%	194*	63*
CC1CCN(CC[S-])CC1.O.O.[Cl][Pt]	.	5%	.	.	.
C=CCSc1nnc2c(n1)OC(c1cccnc1)Nc1ccccc1-2 (stereo unspecified)	-20%	-6%	2%	128*	27*
CCN1C(=C2C(=O)c3ccccc3C2=O)C=Cc2ccccc21	-17%	-6%	2%	39*	25*
CC1CCC/C(=N\NC(=S)NCc2ccccc2)C1 (stereo unspecified)	-16%	6%	3%	4	-2
N#Cc1cc2c(nc1SCc1ccccc1)CCC2	-1%	-1%	2%	-29	1
CC(=O)/C=C/c1ccc(C)o1	-4%	.	12%	18	11
CCOc1ccc(/C=N/Nc2ccccc2)cc1	11%	-7%	3%	47*	27*
Cc1cc(SCC(=O)c2ccccc2)nc2ccccc12	.	-7%	.	.	.
CCOc1ccc(NC(=O)CCNC(=O)c2ccco2)cc1	0%	14%	-2%	14	19*
